# CtBP-E1A blk – CtBP/E1A binding inhibition; AlphaScreen GST-E1A/His-CtBP binding, 1536-well; active compounds read low; activity change, % (no concentration beside the values); 340,000 compounds, 0.49% hits; in the data active = activity change below about -65%; inconclusive = mostly about -30% to -63%; also: % is scaled to controls: 0 for no effect and ±100 for the full control effect
#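 Protein mix (5X: 125 nM each GST-E1A, His-CtBP) was incubated with pinned compound 2 h at 37 deg C in dark, in 50 mM Tris pH 8.0 buffer with 300 mM NaCl. Glutathione donor and nickel acceptor beads followed; AlphaScreen signal read after 1 h.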
# Six1-Eya2 blk – inhibitors of human Six1/Eya2 interaction. Q15475+O00167. AlphaScreen GST-Six1/His-Eya2 binding, biochemical; active compounds read low. activity change, % (no concentration beside the values). 360,000 compounds, 0.56% hits. AID 651725; in the data active = activity change below about -65%; inconclusive = mostly about -30% to -63%; also: % is scaled to controls: 0 for no effect and ±100 for the full control effect
#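 Six1/Eya2 binding was read as AlphaScreen signal after compounds were pinned into GST-Six1 plus His-tagged Eya2 (5X stock 250/500 nM) in pH 8.0 Tris/NaCl/TCEP buffer, beads added, then incubated 1 h, 37 C, dark.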
# HP1b binding inh – HP1-beta chromodomain-methylated histone interaction inhibition. P83916. AlphaScreen HP1-beta / biotin-H3K9me3 peptide binding. Potency, µM (highest dose often 114 µM), for inactives: at the highest dose activity change, negative = inhibition, hits mostly inhibitors. 390,000 compounds, 0.56% hits; also: potency is read from the fitted curve at half-maximal effect; nearly all actives have a fitted effect of over 70% in size
# Target sequence (P83916 whole entry, looked up): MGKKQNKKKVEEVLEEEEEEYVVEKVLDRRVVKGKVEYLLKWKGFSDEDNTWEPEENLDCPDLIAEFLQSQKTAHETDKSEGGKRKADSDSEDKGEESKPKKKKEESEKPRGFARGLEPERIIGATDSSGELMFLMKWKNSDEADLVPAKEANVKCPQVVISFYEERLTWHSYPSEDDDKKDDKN
#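 AlphaScreen: HP1-beta (50 nM) preformed 30 min with biotin-H3(1-18)K9me3 peptide (50 nM) in PBS pH 7.4, 0.01% Tween-20. Compound added for 30 min at RT, then streptavidin donor/nickel chelate acceptor beads (10 ug/mL) for 30 min.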
# BAZ2B block – blocks human BAZ2B | Q9UIF8 | AlphaScreen BAZ2B-H3K14Ac peptide displacement | Potency, µM (titrated, usually from 114 µM), for the others: at the top dose activity change, negative = inhibition, usual class: inhibitors | 360,000 compounds, 4.4% hits; also: potency is read from the fitted curve at half-maximal effect; % is scaled to controls: 0 for no effect and ±100 for the full control effect; nearly all actives have a fitted effect of over 60% in size
#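 Multi-concentration screen (max 110 uM) measuring displacement of acetylated histone H3 peptide from BAZ2B by AlphaScreen, using 50 nM protein, 50 nM peptide and 10 ug/mL streptavidin donor plus Ni-chelate acceptor beads.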
# G9a inh – G9a (human) methyltransferase inhibition; AID 504332; Q96KQ7; Potency, µM (top dose mostly 102 µM), inactives show at the top dose activity, negative = inhibition, actives largely listed as inhibitors; 350,000 compounds, 8.8% hits; G9a H3K9 monomethylation, AlphaScreen, 2 h; also: potency is read from the fitted curve at half-maximal effect; % is scaled to controls: 0 for no effect and ±100 for the full control effect; nearly all actives have a fitted effect of over 75% in size
# Target sequence (Q96KQ7 913-1193 limits assumed): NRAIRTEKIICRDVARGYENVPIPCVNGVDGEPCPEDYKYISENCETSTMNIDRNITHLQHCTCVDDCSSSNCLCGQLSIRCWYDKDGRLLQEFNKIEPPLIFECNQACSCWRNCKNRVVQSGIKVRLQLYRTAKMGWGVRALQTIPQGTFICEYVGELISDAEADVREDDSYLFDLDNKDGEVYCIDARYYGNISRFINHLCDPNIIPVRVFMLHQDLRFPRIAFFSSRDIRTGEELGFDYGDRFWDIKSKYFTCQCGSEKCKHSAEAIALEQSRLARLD
#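 Readings reflect AlphaScreen signal from monomethyl-H3K9 antibody detection. HMT at 20 nM; substrate b-H3K9 500 nM; cofactor SAM 20 uM; 2 h RT reaction; compounds tested as titrations in qHTS with 15 min preincubation.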
# JMJD2A Tudor – inhibitors of human JMJD2A Tudor domain; 390,000 compounds, 4.4% hits; Potency, µM (highest dose often 114 µM), without a hit: top-dose activity change, negative = inhibition, hits mostly inhibitors; AlphaScreen JMJD2A-Tudor / H3K4me3 peptide binding; also: potency is read from the fitted curve at half-maximal effect; % is scaled to controls: 0 for no effect and ±100 for the full control effect; nearly all actives have a fitted effect of over 50% in size
# * = called active by the depositor; ? = inconclusive; . = not tested or not shown; [ ] = dose if it differs, or a comment. Hits are enriched below; roughly 10% of the tested compounds scored in any of these assays. Unless noted, calls follow the shape of the dose curve; as a rule, active = well fitted inhibition curve with a large enough effect; inconclusive = small, poorly fitted or top-dose-only effect; inactive = no such curve, though single readings can be large or run the other way.
SMILES,CtBP-E1A blk,Six1-Eya2 blk,HP1b binding inh,BAZ2B block,G9a inh,JMJD2A Tudor
CC(OC(=O)c1cc(=O)[nH]c2ccccc12)C(=O)N1C(C)CCCC1C (stereo not drawn),2.7,-0.8,43.9%,2.6%,24.5%[2.33 µM],17.8µM*
CSc1c(-c2ccccn2)c(N)nn1C(=O)C1CC1,12.8,14.6,106.7%,36.8%,65.8%,43.9%
COc1cccc(C(=O)Nc2c3c(nn2-c2ccc(C)cc2C)CS(=O)(=O)C3)c1OC,.,.,41.1%,-3.8%,-23.3%[59 µM],?
Cc1cccc(C)c1NC(=O)c1cccc2c1C(=O)N(C1CCCCC1)C2,0.1,-6.4,24.3%,-24.4%,15.4%,-17.2%
CNS(=O)(=O)c1ccc2c3c(cccc13)C(=O)N2,0.0,10.3,39.9%,0.1%,.,0.0%
CC(=O)N/C(=N\c1nc(C)cc(C)n1)Nc1ccc2ccccc2c1,-2.3,1.6,43.8%,-21.6%,79.4µM*,-2.7%
O=C(CSc1ccc2nnc(-c3ccncc3)n2n1)NCc1ccco1,-6.4,-14.2,59.2%,0.8%,-5.1%,-12.1%
CCn1c(SCC(=O)N2CCCC2)nc2ccccc21,8.6,-1.1,31.8%,.,4.2%,5.1%
CS(=O)(=O)N1CCCCC1c1cc(C(=O)Nc2ccccc2Cl)no1 (stereo not drawn),-5.3,12.9,.,.,.,.
O=C(c1n[nH]c2ccccc12)N1CCN(c2ccc(F)cc2)CC1,-0.8,-19.3,28.7%,-39.0%,5.1%,-15.4%
COc1ccccc1N1CCN(/N=C/c2cccc(O)c2)CC1,0.0,-7.4,6.0%,70.8µM*,-34.8%,-32.8%
Cc1ccc(CNc2ccc(N3CCOCC3)c(C(=O)O)c2)s1,5.8,2.4,13.4%,-8.5%,-39.0%[12.7 µM],-24.1%
Cc1ccc(S(=O)(=O)N2CCN(c3nc(-c4cncnc4)nc4ccccc34)CC2)cc1,.,.,13.1%,.,.,-25.2%
COc1ccc(Cl)cc1-n1c(N)c(C(N)=O)sc1=S,-1.4,-3.6,?,-2.2%,8.91µM*,?
CC(C)(C)NCc1cc(Cl)ccc1OCc1cccs1,0.0,20.9,33.4%,-12.2%,?,-10.1%
CCOc1ccccc1OCC(=O)Nc1ccc(N2CCCCC2)cc1,?,-28.2,16.5%,-38.1%,?,?
COc1ccc(NC(=O)c2c(C)oc3ccc(O)c(CN4CCN(C)CC4)c23)cc1Cl,.,.,24.1%,-15.5%,-2.8%[59 µM],-18.1%
COc1cc(CCC(=O)Nc2ccc(Br)c(C(F)(F)F)c2)cc(OC)c1OC,20.9,-4.2,35.3%,11.2%,-0.9%[59 µM],-0.7%
Cc1cccc(Cn2nnc3c2C(=O)c2ccccc2C3=O)c1,-3.8,?,-26.0%,12.6µM*,?,-13.7%
COCc1nnc(NC(=O)c2ccc(S(=O)(=O)N(C)C3CCCCC3)cc2)o1,-18.3,-13.6,32.6%,?,?,79.4µM*
COc1cc2[nH]c(=S)nc(NCCC(C)C)c2cc1OC,-88.9*,-86.6*,-0.2%,?,17.8µM*,25.1µM*
Cc1ccc(S(=O)(=O)NCC(c2ccco2)N2CCc3ccccc32)cc1 (stereo not drawn),-14.7,-27.3,10.3%,?,39.8µM*,?
CCN(CC)CCC(=O)c1ccc(F)cc1,2.6,2.6,50.1%,1.2%,39.8µM*,-9.7%
CCOC(=O)C(=C1Nc2ccccc2N1)n1c(-c2cccnc2)nc2ccccc21,-10.6,-25.1,.,.,.,.
Cc1ccc(Cn2c(C)c3cnn(CC(=O)N4CCN(c5cc(C)ccc5C)CC4)c(=O)c3c2C)cc1,.,.,23.0%,-24.8%,-0.2%[59 µM],-23.5%
SMILES,CtBP-E1A blk,Six1-Eya2 blk,HP1b binding inh,BAZ2B block,G9a inh,JMJD2A Tudor
CCCCC(=Nc1ccc(N)cc1)C1=C(O)C(C(=O)OC)C(C)(C)CC1=O (stereo not drawn),?,-21.7,-15.1%,56.2µM*,1µM*,?
COc1ccc(C2CC(c3ccccc3)=NN2C(=O)CCC(=O)O)cc1 (stereo not drawn),0.3,0.7,49.2%,-3.0%,.,-20.5%
CCc1ccccc1NC(=O)CCNS(=O)(=O)c1ccc2c(c1)CCC(=O)N2,3.3,1.7,47.9%,-7.9%,21.0%,-2.8%
Cc1ccc(C(=O)Nc2nc3ccccc3c(=O)s2)cc1,9.3,4.7,17.0%,?,8.91µM*,89.1µM*
O=C(NCc1ccc(F)cc1)c1cccc2c1C(=O)c1ccc(N3CCOCC3)cc1S2(=O)=O,-27.3,7.4,44.3%,-7.5%,4.8%[0.501 µM],79.4µM*
COc1ccccc1OCc1ccc(C(=O)N2CCN(C(=O)c3ccco3)CC2)cc1,0.8,-0.3,1.1%,2.8%,44.7µM*,-25.9%
CC(=O)c1ccc2c(c1)N(CCCN1CCC(CCO)CC1)c1ccccc1S2,1.0,-3.2,-3.9%,3.5%,-9.6%[59 µM],-35.3%
COc1ccc(S(=O)(=O)Nc2cc(C)c(O)cc2C(C)C)cc1,-1.0,6.8,4.6%,4.9%,25.1µM*,-33.6%
CCN(CC)CCN1c2ccccc2Sc2ccc3ccccc3c21,4.4,4.0,50.0%,?,50.1µM*,?
N#CCCSc1ccccc1NC(=O)c1cc(=O)c2ccccc2o1,.,1.2,16.4%,-17.6%,20µM*,-20.7%
Cc1ccc(NC(=S)NNC(C)(C)C)cc1,4.9,-0.7,0.5%,-26.6%,44.7µM*,-19.6%
CC(=O)c1cccc(NC(=O)c2cccc(NC(=O)c3ccco3)c2)c1,0.1,-13.3,55.5%,79.4µM*,44.7µM*,-15.2%
CCCCCC(=O)Nc1nc(C)c(-c2csc(Nc3ccc(Cl)cc3)n2)s1,.,-4.6,-22.3%,?,41.5%[0.501 µM],?
O=C(Cc1ccc(Cl)cc1)Nc1nnc2n1CCS2,.,.,13.1%[57 µM],56.2µM*,?,?
CC(C)Cn1c(-c2nn(C)cc2Cl)n[nH]c1=S,0.8,-1.5,30.6%,-8.5%,10µM*,8.91µM*
CCOC(=O)c1ccc(NS(=O)(=O)c2cc3c(cc2C)NC(=O)CO3)cc1,3.1,-4.1,3.5%,-17.2%,50.1µM*,?
CCOc1ccc(C(=O)Nc2cc(NC(=O)c3ccc(OCC)c(Cl)c3)cc(C(=O)O)c2)cc1Cl,-7.6,-17.0,?,?,?,50.1µM*
COCCN(C(=O)CSc1nnc(-c2ccccc2F)n1N)c1c(N)n(Cc2ccccc2)c(=O)[nH]c1=O,-5.8,20.0,18.2%,1.2%,.,-2.9%
